We go through nine molecules from PubChem BioAssay (NCI).

Molecules are shown by their SMILES. The panel holds about 83,000 compounds, 20% with a hit somewhere; the sample as a whole holds those more often.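 How to read the values: 0–100, growth inhibition (40 = 60% inhibited); 0, no net growth; -100 to 0, cell death (-40 = 40% of starting cells died; -100 = all dead).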 Values without a mark were called inactive. The source made the active and inactive calls. Rule for the calls: active = growth percent below 10; inactive = the rest.

Test systems include SK-MEL-2 melanoma; EKVX NSCLC; SN12C renal; UO-31 renal; TK-10 renal; ACHN renal; A498 renal; CCRF-CEM leukemia; MOLT-4 leukemia; SR leukemia; RPMI-8226 leukemia; OVCAR-8 ovarian; OVCAR-5 ovarian; OVCAR-4 ovarian; IGROV1 ovarian; OVCAR-3 ovarian; HS 578T breast; NCI/ADR-RES ovarian; SK-OV-3 ovarian.
Holding throughout (test): NCI-60 one-dose screen, 48 h (100 = growth as untreated, 0 = no growth, -100 = all killed)
Common to all, as to settings: 10 µM unless noted

With `Cc1ccc2oc(=O)cc(C3C(C#N)=C(N)Oc4c3ccc3ccccc43)c2c1` (stereo not given), the growth in the experiment with SK-MEL-2 melanoma is 66.2%; in the experiment with EKVX NSCLC it was 77.6%; in the experiment on SN12C renal, 92.6%; with UO-31 renal, 72.3%; in the experiment with TK-10 renal, 91.9%; in the experiment with ACHN renal it was 99%. Besides, the growth in the experiment on A498 renal was 89.1%; in the experiment on CCRF-CEM leukemia, 81.9%; in the experiment on MOLT-4 leukemia it was 46.3%; in the experiment with SR leukemia it was 27.6%; in the experiment with RPMI-8226 leukemia, 70.2%; with OVCAR-8 ovarian, 85.8%. Also, the growth with OVCAR-5 ovarian is 99.3%; with OVCAR-4 ovarian it was 87.8%; in the experiment with IGROV1 ovarian it was 75.6%; in the experiment with OVCAR-3 ovarian, 75.6%; in the experiment on HS 578T breast, 85.5%; in the experiment with NCI/ADR-RES ovarian, 62.9%.
Regarding `Cc1cn(C2CC(F)C(CO)O2)c(=O)[nH]c1=O` (stereo not given), the growth was 115% with SK-MEL-2 melanoma; 89.1% in the experiment with EKVX NSCLC; 94.8% in the experiment on SN12C renal; 77.6% in the experiment with UO-31 renal; 91.9% in the experiment on TK-10 renal; 83.7% in the experiment on ACHN renal. Moreover, the growth with A498 renal is 112%; with CCRF-CEM leukemia, 80.7%; in the experiment with MOLT-4 leukemia, 57%; with OVCAR-8 ovarian, 90.4%; with OVCAR-5 ovarian it was 94.4%; in the experiment with OVCAR-4 ovarian, 93.1%. Besides, the growth with SK-OV-3 ovarian is 93.1%; in the experiment with OVCAR-3 ovarian it was 137%; with HS 578T breast, 133%; in the experiment with NCI/ADR-RES ovarian it was 86.5%.
`O=C(C[n+]1ccccc1Cl)c1ccc2c(c1)CCCC2`: the growth in the experiment on SK-MEL-2 melanoma is 103%; with EKVX NSCLC, 78.9%; with SN12C renal, 101%; in the experiment with UO-31 renal, 93.6%; in the experiment with TK-10 renal, 92.8%; in the experiment with ACHN renal it was 105%. Also, the growth in the experiment on A498 renal was 91.3%; in the experiment on CCRF-CEM leukemia it was 90.6%; in the experiment on MOLT-4 leukemia, 73.6%; in the experiment on SR leukemia it was 59.8%; in the experiment with OVCAR-8 ovarian it was 102%; with OVCAR-5 ovarian, 102%. Also, the growth in the experiment on OVCAR-4 ovarian is 83.6%; with SK-OV-3 ovarian, 99.7%; in the experiment with IGROV1 ovarian, 107%; with OVCAR-3 ovarian, 93.6%; with HS 578T breast it was 111%; with NCI/ADR-RES ovarian, 109%.
For `CN1CCN(C(=O)/C=C/c2ccc([N+](=O)[O-])o2)CC1`, the growth with SK-MEL-2 melanoma was 59.5%; with EKVX NSCLC it was 132%; in the experiment with SN12C renal, 91%; in the experiment with UO-31 renal, 79.3%; with TK-10 renal, 159%; in the experiment with ACHN renal it was 63.7%. The growth with A498 renal was 76%; in the experiment with CCRF-CEM leukemia, 56.4%; with MOLT-4 leukemia, 59.9%; in the experiment with SR leukemia it was 53.6%; with RPMI-8226 leukemia, 82.3%; in the experiment on OVCAR-8 ovarian, 77.4%. The growth with OVCAR-5 ovarian is 127%; in the experiment on OVCAR-4 ovarian it was 76.3%; with OVCAR-3 ovarian it was 92%; in the experiment on HS 578T breast it was 69.2%; in the experiment with NCI/ADR-RES ovarian it was 99.7%.
Turning to `CC1(C)N=C(N)N=C(N)N1c1cccc(CCCCc2ccccc2)c1`, the growth is 7.3% (active) in the experiment with SK-MEL-2 melanoma; 7.11% (active) in the experiment on EKVX NSCLC; 9.06% (active) in the experiment with SN12C renal; 27.2% in the experiment on UO-31 renal; 17.9% in the experiment with TK-10 renal; 33% in the experiment with ACHN renal. For the same molecule, the growth in the experiment with A498 renal is 61.7%; in the experiment on CCRF-CEM leukemia, 7.35% (active); in the experiment on MOLT-4 leukemia it was -35.9% (active); with OVCAR-8 ovarian it was 0.546% (active); in the experiment with OVCAR-5 ovarian, 38.5%; in the experiment on OVCAR-4 ovarian, 7.12% (active). The growth in the experiment on SK-OV-3 ovarian is 30.3%; in the experiment on OVCAR-3 ovarian, -16.8% (active); with HS 578T breast, 66.5%; in the experiment with NCI/ADR-RES ovarian, 90.3%.
As for `Nc1nc2ccc(CNc3ccc(C(=O)NC(CC(=O)O)C(=O)O)cc3)cc2c(=O)[nH]1` (stereo not given), the growth is 51.9% with SK-MEL-2 melanoma; 63.6% in the experiment with EKVX NSCLC; 41.3% in the experiment on SN12C renal; 16.9% with UO-31 renal; 82% in the experiment with TK-10 renal; 33.1% with ACHN renal. Besides, the growth was 93.1% in the experiment with A498 renal; 23.2% with CCRF-CEM leukemia; 30.4% with MOLT-4 leukemia; 44.3% in the experiment with RPMI-8226 leukemia; 13.1% in the experiment on OVCAR-8 ovarian; 52.2% in the experiment with OVCAR-5 ovarian. Also, the growth with OVCAR-4 ovarian is 65.6%; in the experiment with SK-OV-3 ovarian it was 76.8%; with OVCAR-3 ovarian, 58.2%; in the experiment with HS 578T breast, 97.5%; with NCI/ADR-RES ovarian, 33%.
Consider `O=C(C[n+]1cccc(Br)c1)c1ccc2c(c1)CCCC2`, for which the growth in the experiment on SK-MEL-2 melanoma is 102%; in the experiment on EKVX NSCLC, 94.8%; in the experiment on SN12C renal, 104%; in the experiment with UO-31 renal it was 90.1%; with TK-10 renal, 105%; in the experiment on ACHN renal, 108%. Besides, the growth was 106% in the experiment with A498 renal; 102% with CCRF-CEM leukemia; 86.2% with MOLT-4 leukemia; 99.3% with SR leukemia; 108% with OVCAR-8 ovarian; 96.2% in the experiment with OVCAR-5 ovarian. The growth in the experiment with OVCAR-4 ovarian was 114%; in the experiment with SK-OV-3 ovarian, 89.7%; in the experiment with IGROV1 ovarian, 101%; with OVCAR-3 ovarian, 99.9%; in the experiment on HS 578T breast it was 105%; with NCI/ADR-RES ovarian, 102%.
Regarding `COC(OC)C1(c2ccccc2)NC(=O)NC1=O` (stereo not given), the growth in the experiment with SK-MEL-2 melanoma was 104%; in the experiment with EKVX NSCLC, 112%; in the experiment with SN12C renal, 101%; in the experiment on UO-31 renal, 101%; in the experiment on TK-10 renal, 101%; with ACHN renal it was 108%. The growth in the experiment with A498 renal is 108%; with CCRF-CEM leukemia, 112%; with MOLT-4 leukemia, 89.1%; in the experiment with SR leukemia, 74.8%; in the experiment on OVCAR-8 ovarian it was 103%; with OVCAR-5 ovarian it was 122%. For the same molecule, the growth in the experiment with OVCAR-4 ovarian was 113%; in the experiment with SK-OV-3 ovarian, 102%; in the experiment on IGROV1 ovarian it was 142%; in the experiment with OVCAR-3 ovarian, 126%; with HS 578T breast, 111%; in the experiment with NCI/ADR-RES ovarian it was 116%.
Consider `CC(=O)N1N=C(CCC(=O)c2nc3ccc([N+](=O)[O-])cc3[nH]2)OC1c1ccc(O)cc1` (stereo not given), for which the growth is 57.4% in the experiment with SK-MEL-2 melanoma; 92.5% in the experiment on EKVX NSCLC; 109% with SN12C renal; 80.9% in the experiment with UO-31 renal; 113% with TK-10 renal; 106% in the experiment on ACHN renal. Also, the growth was 104% in the experiment on A498 renal; 114% in the experiment with CCRF-CEM leukemia; 120% in the experiment on RPMI-8226 leukemia; 105% in the experiment with OVCAR-8 ovarian; 104% in the experiment on OVCAR-5 ovarian; 109% with OVCAR-4 ovarian. Further, the growth was 75.3% in the experiment on SK-OV-3 ovarian; 103% with IGROV1 ovarian; 103% with OVCAR-3 ovarian; 104% in the experiment with HS 578T breast; 99.9% with NCI/ADR-RES ovarian.
